# Data taken from PMC11062922 (Nature Chemical Biology, 2023).
# Where two headings read alike, the source gives them in different places.
# Columns and labels:
# Set-up in all cases: species or system human, MV4-11 + K-562 + COLO205 + SK-N-BE2 + OVCAR-8
# COX5A = conditions: read-out: apparent Kd; compound concentrations: 100 nM and 1000 nM (sheet 'Samples'), CATDS: 0.15625736744525701; n = 1
# DDR1 = conditions: read-out: apparent Kd, compound concentrations: 100 nM and 1000 nM (sheet 'Samples'), n = 1
# DDR2 = conditions: read-out: apparent Kd; compound concentrations: 100 nM and 1000 nM (sheet 'Samples'), CATDS: 0.115124869581512; n = 1
# FLT3 = conditions: read-out: apparent Kd; compound concentrations: 100 nM and 1000 nM (sheet 'Samples'), CATDS: 0.12065000979252; n = 1
# NNT = conditions: read-out: apparent Kd; compound concentrations: 100 nM and 1000 nM (sheet 'Samples'), CATDS: 0.115819369976432; n = 1
# PDXK = conditions: read-out: apparent Kd, compound concentrations: 100 nM and 1000 nM (sheet 'Samples'), n = 1
# RET = conditions: read-out: apparent Kd; compound concentrations: 100 nM and 1000 nM (sheet 'Samples'), CATDS: 0.12937404694589899; n = 1
# ZAK = conditions: read-out: apparent Kd; compound concentrations: 100 nM and 1000 nM (sheet 'Samples'), CATDS: 8.61130704510496E-2; n = 1
# CSNK1D = conditions: read-out: apparent Kd, compound concentrations: 100 nM and 1000 nM (sheet 'Samples'), n = 1
# CSNK1E = conditions: read-out: apparent Kd, compound concentrations: 100 nM and 1000 nM (sheet 'Samples'), n = 1
# FN3KRP = conditions: read-out: apparent Kd; compound concentrations: 100 nM and 1000 nM (sheet 'Samples'), CATDS: 4.0325276132441398E-2; n = 1
# FN3K = conditions: read-out: apparent Kd; compound concentrations: 100 nM and 1000 nM (sheet 'Samples'), CATDS: 3.5729467318233003E-2; n = 1
# MAPK14 = conditions: read-out: apparent Kd, compound concentrations: 100 nM and 1000 nM (sheet 'Samples'), n = 1
# MAPK1 = conditions: read-out: apparent Kd; compound concentrations: 100 nM and 1000 nM (sheet 'Samples'), CATDS: 3.8538636035205603E-2; n = 1
# MAPK8 = conditions: read-out: apparent Kd, compound concentrations: 100 nM and 1000 nM (sheet 'Samples'), n = 1
# MAPK9 = conditions: read-out: apparent Kd, compound concentrations: 100 nM and 1000 nM (sheet 'Samples'), n = 1
# MAPKAPK2 = conditions: read-out: apparent Kd, compound concentrations: 100 nM and 1000 nM (sheet 'Samples'), n = 1
# NUAK2 = conditions: read-out: apparent Kd; compound concentrations: 100 nM and 1000 nM (sheet 'Samples'), CATDS: 3.7503176439752997E-2; n = 1
# PAK6 = conditions: read-out: apparent Kd; compound concentrations: 100 nM and 1000 nM (sheet 'Samples'), CATDS: 3.6851014087153897E-2; n = 1
# PRKD1 = conditions: read-out: apparent Kd; compound concentrations: 100 nM and 1000 nM (sheet 'Samples'), CATDS: 5.7643815107824597E-2; n = 1
# PRKD2 = conditions: read-out: apparent Kd; compound concentrations: 100 nM and 1000 nM (sheet 'Samples'), CATDS: 6.6871929523774506E-2; n = 1
# PRKD3 = conditions: read-out: apparent Kd; compound concentrations: 100 nM and 1000 nM (sheet 'Samples'), CATDS: 6.6409082952543802E-2; n = 1
# RIPK2 = conditions: read-out: apparent Kd, compound concentrations: 100 nM and 1000 nM (sheet 'Samples'), n = 1
# CSNK1A1 = conditions: read-out: apparent Kd; compound concentrations: 100 nM and 1000 nM (sheet 'Samples'), CATDS: 7.9796856628157303E-2; n = 1
# GAK = conditions: read-out: apparent Kd; compound concentrations: 100 nM and 1000 nM (sheet 'Samples'), CATDS: 4.3389501889838297E-2; n = 1
# MAPK10 = conditions: read-out: apparent Kd; compound concentrations: 100 nM and 1000 nM (sheet 'Samples'), CATDS: 7.1886071403025706E-2; n = 1
# MAPK11 = conditions: read-out: apparent Kd; compound concentrations: 100 nM and 1000 nM (sheet 'Samples'), CATDS: 4.3828309846065103E-2; n = 1
# NLK = conditions: read-out: apparent Kd; compound concentrations: 100 nM and 1000 nM (sheet 'Samples'), CATDS: 0.178729596227966; n = 1
# PIK3CD = conditions: read-out: apparent Kd; compound concentrations: 100 nM and 1000 nM (sheet 'Samples'), CATDS: 8.1619991171871006E-2; n = 1
# PIP4K2C = conditions: read-out: apparent Kd; compound concentrations: 100 nM and 1000 nM (sheet 'Samples'), CATDS: 4.0260686940240001E-2; n = 1
smiles,measurement,setting,value
COC(=O)Nc1nc2cc(Oc3ccc(NC(=O)Nc4cccc(Br)c4)cc3)ccc2[nH]1.Cl [GW694234A],potency estimated from few doses,COX5A,463 nM
same,potency estimated from few doses,DDR1; CATDS: 0.25244983438360302,217 nM
same,potency estimated from few doses,DDR2,865 nM
same,potency estimated from few doses,FLT3,777 nM
same,potency estimated from few doses,NNT,853 nM
same,potency estimated from few doses,PDXK; CATDS: 0.115099137531036,865 nM
same,potency estimated from few doses,RET,668 nM
same,potency estimated from few doses,ZAK,2040 nM
CC(CO)Nc1cc(-c2[nH]c3cccnc3c2-c2ccc(F)cc2)ccn1.Cl (stereo not drawn) [RO3202312-001],potency estimated from few doses,CSNK1D; CATDS: 9.2931032054770199E-2,48.2 nM
same,potency estimated from few doses,CSNK1E; CATDS: 6.9907661952316402E-2,115 nM
same,potency estimated from few doses,FN3KRP,967 nM
same,potency estimated from few doses,FN3K,1990 nM
same,potency estimated from few doses,MAPK14; CATDS: 0.154329578320028,12.1 nM
same,potency estimated from few doses,MAPK1,1240 nM
same,potency estimated from few doses,MAPK8; CATDS: 4.79247089655142E-2,440 nM
same,potency estimated from few doses,MAPK9; CATDS: 0.13086781986766799,18.6 nM
same,potency estimated from few doses,MAPKAPK2; CATDS: 0.22131403995385401,4.81 nM
same,potency estimated from few doses,NUAK2,1450 nM
same,potency estimated from few doses,PAK6,1620 nM
same,potency estimated from few doses,PDXK; CATDS: 4.2866477052702801E-2,716 nM
same,potency estimated from few doses,PRKD1,219 nM
same,potency estimated from few doses,PRKD2,132 nM
same,potency estimated from few doses,PRKD3,135 nM
same,potency estimated from few doses,RIPK2; CATDS: 4.9490640044255602E-2,386 nM
CN1CCC(n2cnc(-c3ccc(F)cc3)c2-c2ccnc(NCCO)n2)CC1 [SB-226879],potency estimated from few doses,CSNK1A1,91.2 nM
same,potency estimated from few doses,CSNK1D; CATDS: 0.29962108595450698,6.97 nM
same,potency estimated from few doses,CSNK1E; CATDS: 0.149531361707545,21.2 nM
same,potency estimated from few doses,DDR1; CATDS: 4.0127184299889498E-2,2140 nM
same,potency estimated from few doses,GAK,1240 nM
same,potency estimated from few doses,MAPK10,126 nM
same,potency estimated from few doses,MAPK11,1170 nM
same,potency estimated from few doses,MAPK14; CATDS: 0.120722189423433,32.5 nM
same,potency estimated from few doses,MAPK8; CATDS: 4.3769759721199501E-2,1180 nM
same,potency estimated from few doses,MAPK9; CATDS: 6.64061265651648E-2,166 nM
same,potency estimated from few doses,MAPKAPK2; CATDS: 0.113562081493031,37.1 nM
same,potency estimated from few doses,NLK,15.4 nM
same,potency estimated from few doses,PIK3CD,85.3 nM
same,potency estimated from few doses,PIP4K2C,2090 nM
same,potency estimated from few doses,RIPK2; CATDS: 4.98304008841833E-2,572 nM
